# Results published in the supplement of paper PMC6555819.
# Columns and labels:
# Assay in all cases: PBM binding z-score (relative to random genomic background probes); higher = stronger binding; sequences stand for … in GC…GCGATTGACAGCGTAGAATGAAGG
# [1] = tested on: RARb homodimer (NR concentration 270 nM)
# Outline: (§1)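 Custom Agilent 4×180K protein-binding microarrays carried double-stranded probes. Their 34-nt variable regions held direct-repeat seeds, single-nucleotide variants, half-site ablations and random human genomic background sequences. Arrays were incubated 1 h with ligand-free nuclear receptor dimers in PBS pH 7.4, 2% milk, 0.02% Triton X-100, 1 mM DTT, 0.2 mg/mL BSA and 0.4 mg/ml salmon testes DNA. Antibodies against each partner (one per run) detected binding, and scanned fluorescence was regression-normalized. Binding z-scores use random background probes as reference.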
# [2] = tested on: RARg:RXRa (NR concentration 270 nM, RXRa partner concentration 90 nM)
# Outline: as §1
# [3] = tested on: RARg homodimer (NR concentration 270 nM)
# Outline: as §1
# [4] = tested on: RXRa DBDmut IVT, anti-RXR (DBD mutation: RXRa K156A/R161A, NR concentration 90 nM)
# Outline: as §1
# [5] = tested on: RXRa homodimer (NR concentration 180 nM)
# Outline: as §1
# [6] = tested on: THRa:RXRa (NR concentration 90 nM, RXRa partner concentration 90 nM)
# Outline: as §1
# [7] = tested on: THRa homodimer (NR concentration 90 nM)
# Outline: as §1
# [8] = tested on: VDR homodimer (NR concentration 270 nM)
# Outline: as §1
sequence,measurement,setting,value
TCTAGTCGGTCACGGAGGTCACACACGACGGGTA,PBM binding z-score,[1],5.2
same,PBM binding z-score,[2],5.84
same,PBM binding z-score,[3],6.47
same,PBM binding z-score,[4],1.15
same,PBM binding z-score,[5],5.17
same,PBM binding z-score,[6],3.94
same,PBM binding z-score,[7],2.48
same,PBM binding z-score,[8],3.72
GCTGATAGGTCAGGTTGGTCAGCTAACGGGTACG,PBM binding z-score,[1],3.37
same,PBM binding z-score,[2],3.84
same,PBM binding z-score,[3],4.49
same,PBM binding z-score,[4],0.3
same,PBM binding z-score,[5],2.6
same,PBM binding z-score,[6],1.46
same,PBM binding z-score,[7],-0.126
same,PBM binding z-score,[8],0.351
TCTTCTAGATCAATAGAGGTTAAGAAAGTGCGCT,PBM binding z-score,[1],1.17
same,PBM binding z-score,[2],1.06
same,PBM binding z-score,[3],0.808
same,PBM binding z-score,[4],0.902
same,PBM binding z-score,[5],1.4
same,PBM binding z-score,[6],1.96
same,PBM binding z-score,[7],-0.514
same,PBM binding z-score,[8],0.255
GTTGCTAGGTCAGGTTGGTCAGCTAACGGGTACG,PBM binding z-score,[1],3.23
same,PBM binding z-score,[2],2.74
same,PBM binding z-score,[3],4.18
same,PBM binding z-score,[4],0.0427
same,PBM binding z-score,[5],1.4
same,PBM binding z-score,[6],2.02
same,PBM binding z-score,[7],1.06
same,PBM binding z-score,[8],0.821
CCAGACAGGTAAAAGGTAACTCAGTCTGGTACGC,PBM binding z-score,[1],0.19
same,PBM binding z-score,[2],0.33
same,PBM binding z-score,[3],0.29
same,PBM binding z-score,[4],-0.178
same,PBM binding z-score,[5],1.09
same,PBM binding z-score,[6],0.372
same,PBM binding z-score,[7],-0.238
same,PBM binding z-score,[8],0.202
CCTAGCAGGCCAATTTGGGTCACTCAAGGCTTGA,PBM binding z-score,[1],2.08
same,PBM binding z-score,[2],0.9
same,PBM binding z-score,[3],1.21
same,PBM binding z-score,[4],0.0247
same,PBM binding z-score,[5],0.826
same,PBM binding z-score,[6],3.86
same,PBM binding z-score,[7],0.606
same,PBM binding z-score,[8],-0.23
ATCGAAAGGTCGAACGTGAGTATACCCACCCGAA,PBM binding z-score,[1],2.3
same,PBM binding z-score,[2],3.98
same,PBM binding z-score,[3],3.79
same,PBM binding z-score,[4],1.83
same,PBM binding z-score,[5],4.08
same,PBM binding z-score,[6],1.89
same,PBM binding z-score,[7],-0.12
same,PBM binding z-score,[8],0.989
CGAACTAGGTCCGAACAGGACAGTGAAGGATGAT,PBM binding z-score,[1],-0.462
same,PBM binding z-score,[2],-0.22
same,PBM binding z-score,[3],0.235
same,PBM binding z-score,[4],0.44
same,PBM binding z-score,[5],-0.527
same,PBM binding z-score,[6],0.105
same,PBM binding z-score,[7],-0.912
same,PBM binding z-score,[8],-0.155
AGAACGAGGGCAAGCTGAGTTGATAGCAGAGTAG,PBM binding z-score,[1],1.06
same,PBM binding z-score,[2],1.53
same,PBM binding z-score,[3],1.97
same,PBM binding z-score,[4],2.1
same,PBM binding z-score,[5],0.964
same,PBM binding z-score,[6],1.35
same,PBM binding z-score,[7],-0.471
same,PBM binding z-score,[8],1.36
GCTTGTAGATCAAGGGTAAGAAAGACTAAGCTAA,PBM binding z-score,[1],-0.585
same,PBM binding z-score,[2],-0.317
same,PBM binding z-score,[3],-0.393
same,PBM binding z-score,[4],-0.509
same,PBM binding z-score,[5],-0.00933
same,PBM binding z-score,[6],-0.138
same,PBM binding z-score,[7],-0.974
same,PBM binding z-score,[8],-0.486
ATATGTAGGTTAAGGCTCATTCAGGTTGGTTCGC,PBM binding z-score,[1],0.698
same,PBM binding z-score,[2],0.684
same,PBM binding z-score,[3],0.622
same,PBM binding z-score,[4],0.534
same,PBM binding z-score,[5],0.844
same,PBM binding z-score,[6],0.76
same,PBM binding z-score,[7],0.71
same,PBM binding z-score,[8],0.761
CGTCCAAGGTCAATGCTAGGTCAGTGAGAGCATT,PBM binding z-score,[1],5.01
same,PBM binding z-score,[2],7.45
same,PBM binding z-score,[3],6.65
same,PBM binding z-score,[4],3.53
same,PBM binding z-score,[5],5.06
same,PBM binding z-score,[6],4.37
same,PBM binding z-score,[7],2.87
same,PBM binding z-score,[8],3.36
CCTCGGAGGACAACAGGAGGTAAGAGCTGCCAGA,PBM binding z-score,[1],0.361
same,PBM binding z-score,[2],0.652
same,PBM binding z-score,[3],1.09
same,PBM binding z-score,[4],-0.216
same,PBM binding z-score,[5],-0.00959
same,PBM binding z-score,[6],0.811
same,PBM binding z-score,[7],-0.12
same,PBM binding z-score,[8],-0.145
TCTTGGAGGACACGAAGGTCAGAGCTTTCCAGAG,PBM binding z-score,[1],3.54
same,PBM binding z-score,[2],3.23
same,PBM binding z-score,[3],3.69
same,PBM binding z-score,[4],0.774
same,PBM binding z-score,[5],1.83
same,PBM binding z-score,[6],2.89
same,PBM binding z-score,[7],0.692
same,PBM binding z-score,[8],1.13
GGAACGAGGGCATTCTAGTTGATAGCATGGCGAT,PBM binding z-score,[1],0.668
same,PBM binding z-score,[2],0.971
same,PBM binding z-score,[3],1.39
same,PBM binding z-score,[4],3.36
same,PBM binding z-score,[5],0.575
same,PBM binding z-score,[6],2.54
same,PBM binding z-score,[7],-0.282
same,PBM binding z-score,[8],2.43
CGTCCAGGGTCAGAGAGGTCAGTGAATGCCGAGT,PBM binding z-score,[1],5.27
same,PBM binding z-score,[2],6.18
same,PBM binding z-score,[3],6.48
same,PBM binding z-score,[4],2.79
same,PBM binding z-score,[5],6.28
same,PBM binding z-score,[6],4.29
same,PBM binding z-score,[7],2.13
same,PBM binding z-score,[8],5.45
CAAACTAGGTCACGAAAGGTCAATGTCGAATGAC,PBM binding z-score,[1],5.73
same,PBM binding z-score,[2],7.46
same,PBM binding z-score,[3],8.51
same,PBM binding z-score,[4],2.11
same,PBM binding z-score,[5],7.37
same,PBM binding z-score,[6],5.27
same,PBM binding z-score,[7],2.55
same,PBM binding z-score,[8],2.77
ATCTCTAGGTAAAAATTCAGTGAATCCCGAGGAT,PBM binding z-score,[1],-0.367
same,PBM binding z-score,[2],0.604
same,PBM binding z-score,[3],0.58
same,PBM binding z-score,[4],-0.329
same,PBM binding z-score,[5],0.184
same,PBM binding z-score,[6],0.19
same,PBM binding z-score,[7],-0.0698
same,PBM binding z-score,[8],-0.0746
TCATATAGGTAAATGGTAGGTGAAAGTCCGATCT,PBM binding z-score,[1],0.917
same,PBM binding z-score,[2],0.69
same,PBM binding z-score,[3],0.384
same,PBM binding z-score,[4],1.84
same,PBM binding z-score,[5],0.945
same,PBM binding z-score,[6],0.858
same,PBM binding z-score,[7],0.785
same,PBM binding z-score,[8],1.1
CGAACTAGGTCAAAGGTCAAAGTCGAGCCAACCA,PBM binding z-score,[1],5.24
same,PBM binding z-score,[2],8.9
same,PBM binding z-score,[3],7.55
same,PBM binding z-score,[4],3.33
same,PBM binding z-score,[5],10.3
same,PBM binding z-score,[6],4.58
same,PBM binding z-score,[7],1.53
same,PBM binding z-score,[8],3.66
CGAACTAGGTCATCCATGACAGTGAATACATTGA,PBM binding z-score,[1],2.92
same,PBM binding z-score,[2],4
same,PBM binding z-score,[3],4.72
same,PBM binding z-score,[4],2.04
same,PBM binding z-score,[5],2.97
same,PBM binding z-score,[6],2.84
same,PBM binding z-score,[7],0.683
same,PBM binding z-score,[8],1.17
CCGACTGGGGCAGAAAGGATACCATACCATCCGG,PBM binding z-score,[1],0.0502
same,PBM binding z-score,[2],-0.104
same,PBM binding z-score,[3],0.264
same,PBM binding z-score,[4],-1.19
same,PBM binding z-score,[5],-0.344
same,PBM binding z-score,[6],-0.682
same,PBM binding z-score,[7],-0.741
same,PBM binding z-score,[8],-0.566
ACTATTAGTTGACTTGGGGCAACCGATACGACGC,PBM binding z-score,[1],0.856
same,PBM binding z-score,[2],0.552
same,PBM binding z-score,[3],0.701
same,PBM binding z-score,[4],0.839
same,PBM binding z-score,[5],0.366
same,PBM binding z-score,[6],1.29
same,PBM binding z-score,[7],0.534
same,PBM binding z-score,[8],0.357
TGTCAAAGTTTAAAGGTAACGTAAGTATCCACAC,PBM binding z-score,[1],1.36
same,PBM binding z-score,[2],2.26
same,PBM binding z-score,[3],1.75
same,PBM binding z-score,[4],1.11
same,PBM binding z-score,[5],2.1
same,PBM binding z-score,[6],1.99
same,PBM binding z-score,[7],-0.137
same,PBM binding z-score,[8],0.446
CCAGACAGATGAGAAGGTAACTCAGCCTCGATTA,PBM binding z-score,[1],-0.0918
same,PBM binding z-score,[2],0.0576
same,PBM binding z-score,[3],0.416
same,PBM binding z-score,[4],0.092
same,PBM binding z-score,[5],0.0859
same,PBM binding z-score,[6],0.0683
same,PBM binding z-score,[7],0.259
same,PBM binding z-score,[8],0.296
CCTCGGAGGACTACAGGAGGTCAGAGCTGCCAGA,PBM binding z-score,[1],2.9
same,PBM binding z-score,[2],2.37
same,PBM binding z-score,[3],2.06
same,PBM binding z-score,[4],-0.895
same,PBM binding z-score,[5],1.93
same,PBM binding z-score,[6],2.55
same,PBM binding z-score,[7],0.263
same,PBM binding z-score,[8],0.359
GGAACGAGGGCAAGTCGATAGCAGAGTTTGATGG,PBM binding z-score,[1],1.18
same,PBM binding z-score,[2],1.36
same,PBM binding z-score,[3],2
same,PBM binding z-score,[4],1.89
same,PBM binding z-score,[5],0.701
same,PBM binding z-score,[6],0.983
same,PBM binding z-score,[7],-0.0774
same,PBM binding z-score,[8],1.08
CGTCCAAGGTCAAAGGACAGTGAAGAGATGACGG,PBM binding z-score,[1],4.02
same,PBM binding z-score,[2],5.79
same,PBM binding z-score,[3],6.52
same,PBM binding z-score,[4],3.52
same,PBM binding z-score,[5],5.67
same,PBM binding z-score,[6],3.76
same,PBM binding z-score,[7],1.95
same,PBM binding z-score,[8],2.37
